# The full list was thinned out, with the strongest signals kept by preference.
# B1: OGAN (protein)
# chain: MVQKESQATLEERESELSSNPAASAGASLEPPAAPAPGEDNPAGAGGAAVAGAAGGARRFLCGVVEGFYGRPWVMEQRKELFRRLQKWELNTYLYAPKDDYKHRMFWREMYSVEEAEQLMTLISAAREYEIEFIYAISPGLDITFSNPKEVSTLKRKLDQVSQFGCRSFALLFNDIDHNMCAADKEVFSSFAHAQVSITNEIYQYLGEPETFLFCPTEYCGTFCYPNVSQSPYLRTVGEKLLPGIEVLWTGPKVVSKEIPVESIEEVSKIIKRAPVIWDNIHANDYDQKRLFLGPYKGRSTELIPRLKGVLTNPNCEFEANYVAIHTLATWYKSNMNGVRKDVVMTDSEDSTVSIQIKLENEGSDEDIETDVLYSPQMALKLALTEWLQEFGVPHQY
# Experiments:
# Assay in all cases: glycan array binding signal (z-score within array); higher = stronger binding
# Details in all cases: glycan notation: IUPAC condensed, linker removed
# [1] = molecular target: Fuc(a1-2)Gal(b1-3)[Fuc(a1-4)]GlcNAc(b1-2)Man(a1-3)[Fuc(a1-2)Gal(b1-3)[Fuc(a1-4)]GlcNAc(b1-2)Man(a1-3)]Man(b1-4)GlcNAc(b1-4)GlcNAc
# In short: (§1)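 The binding signal is a Z-score computed within each array. Data were drawn from 3228 arrays in the Consortium for Functional Glycomics database, restricted to those with a known protein sequence. Scores were averaged over arrays of the same protein sequence at different concentrations or buffers, and over linkers, and negative values can be taken as non-binding.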
# [2] = molecular target: Fuc(a1-2)Gal(b1-4)GlcNAc(b1-2)Man(a1-3)[Fuc(a1-2)Gal(b1-4)GlcNAc(b1-2)Man(a1-6)]Man(b1-4)GlcNAc(b1-4)[Fuc(a1-6)]GlcNAc
# In short: as §1
# [3] = molecular target: Fuc(a1-2)Gal(b1-4)GlcNAc(b1-2)[Fuc(a1-2)Gal(b1-4)GlcNAc(b1-4)]Man(a1-3)[Fuc(a1-2)Gal(b1-4)GlcNAc(b1-2)Man(a1-6)]Man(b1-4)GlcNAc(b1-4)GlcNAc
# In short: as §1
# [4] = molecular target: Fuc(a1-2)Gal(b1-4)GlcNAc(b1-3)[Fuc(a1-2)Gal(b1-4)GlcNAc(b1-6)]GalNAc
# In short: as §1
# [5] = molecular target: Fuc(a1-2)Gal6S(b1-3)GlcNAc6S
# In short: as §1
# [6] = molecular target: Fuc(a1-2)[Gal(a1-3)]Gal(b1-3)GalNAc
# In short: as §1
# [7] = molecular target: Fuc(a1-2)[Gal(a1-3)]Gal(b1-4)GlcNAc(b1-3)[Fuc(a1-2)[Gal(a1-3)]Gal(b1-4)GlcNAc(b1-6)]GalNAc
# In short: as §1
# [8] = molecular target: Fuc(a1-2)[GalNAc(a1-3)]Gal(b1-3)GalNAc(a1-3)[Fuc(a1-2)]Gal(b1-4)GlcNAc
# In short: as §1
# [9] = molecular target: Fuc(a1-2)[GalNAc(a1-3)]Gal(b1-3)GalNAc(b1-3)Gal(a1-4)Gal(b1-4)Glc
# In short: as §1
# [10] = molecular target: Fuc(a1-2)[GalNAc(a1-3)]Gal(b1-4)GlcNAc
# In short: as §1
# [11] = molecular target: Fuc(a1-2)[GalNAc(a1-3)]Gal(b1-4)GlcNAc(b1-3)Gal(b1-4)GlcNAc(b1-3)Gal(b1-4)GlcNAc
# In short: as §1
# [12] = molecular target: Fuc(a1-2)[GalNAc(a1-3)]Gal(b1-4)[Fuc(a1-3)]GlcNAc
# In short: as §1
# [13] = molecular target: Fuc(a1-2)[GalNAc(a1-4)]Gal(b1-4)GlcNAc
# In short: as §1
# [14] = molecular target: Fuc(a1-3)[Gal(b1-4)]GlcNAc6S
# In short: as §1
# [15] = molecular target: Fuc(a1-3)[Gal3S(b1-4)]GlcNAc
# In short: as §1
# [16] = molecular target: Fuc(a1-3)[Gal3S(b1-4)]GlcNAc6S
# In short: as §1
# [17] = molecular target: Gal(a1-3)Gal(b1-4)GlcNAc(b1-2)Man
# In short: as §1
# [18] = molecular target: Gal(a1-3)Gal(b1-4)[Fuc(a1-3)]GlcNAc(b1-2)Man(a1-3)[Gal(a1-3)Gal(b1-4)[Fuc(a1-3)]GlcNAc(b1-2)Man(a1-6)]Man(b1-4)GlcNAc(b1-4)GlcNAc
# In short: as §1
# [19] = molecular target: Gal(b1-3)GalNAc(b1-4)Gal(b1-4)Glc
# In short: as §1
# [20] = molecular target: Gal(b1-3)GlcNAc(b1-2)Man(a1-3)[Gal(b1-3)GlcNAc(b1-2)Man(a1-6)]Man(b1-4)GlcNAc(b1-4)[Fuc(a1-6)]GlcNAc
# In short: as §1
# [21] = molecular target: Gal(b1-3)GlcNAc(b1-3)Gal(b1-4)GlcNAc(b1-2)[Gal(b1-3)GlcNAc(b1-3)Gal(b1-4)GlcNAc(b1-6)]Man(a1-6)[Gal(b1-3)GlcNAc(b1-3)Gal(b1-4)GlcNAc(b1-2)Man(a1-3)]Man(b1-4)GlcNAc(b1-4)[Fuc(a1-6)]GlcNAc
# In short: as §1
# [22] = molecular target: Gal(b1-3)[Fuc(a1-4)]GlcNAc(b1-2)Man
# In short: as §1
# [23] = molecular target: Gal(b1-4)GlcNAc(b1-2)Man(a1-3)[Gal(b1-4)GlcNAc(b1-2)Man(a1-6)][Gal(b1-4)GlcNAc(b1-4)]Man(b1-4)GlcNAc(b1-4)[Fuc(a1-6)]GlcNAc
# In short: as §1
# [24] = molecular target: Gal(b1-4)GlcNAc(b1-3)Gal(b1-4)GlcNAc(b1-2)[Gal(b1-4)GlcNAc(b1-3)Gal(b1-4)GlcNAc(b1-6)]Man(a1-6)[Gal(b1-4)GlcNAc(b1-3)Gal(b1-4)GlcNAc(b1-2)Man(a1-3)]Man(b1-4)GlcNAc(b1-4)[Fuc(a1-6)]GlcNAc
# In short: as §1
# [25] = molecular target: Gal(b1-4)GlcNAc(b1-3)Gal(b1-4)GlcNAc(b1-3)Gal(b1-4)GlcNAc(b1-2)[Gal(b1-4)GlcNAc(b1-3)Gal(b1-4)GlcNAc(b1-3)Gal(b1-4)GlcNAc(b1-6)]Man(a1-6)[Gal(b1-4)GlcNAc(b1-3)Gal(b1-4)GlcNAc(b1-3)Gal(b1-4)GlcNAc(b1-2)Man(a1-3)]Man(b1-4)GlcNAc(b1-4)[Fuc(a1-6)]GlcNAc
# In short: as §1
# [26] = molecular target: Gal(b1-4)GlcNAc(b1-3)Gal(b1-4)GlcNAc(b1-3)Gal(b1-4)GlcNAc(b1-3)Gal(b1-4)GlcNAc(b1-3)Gal(b1-4)GlcNAc(b1-2)Man(a1-3)[Gal(b1-4)GlcNAc(b1-3)Gal(b1-4)GlcNAc(b1-3)Gal(b1-4)GlcNAc(b1-3)Gal(b1-4)GlcNAc(b1-3)Gal(b1-4)GlcNAc(b1-2)Man(a1-6)]Man(b1-4)GlcNAc(b1-4)[Fuc(a1-6)]GlcNAc
# In short: as §1
# [27] = molecular target: Gal(b1-4)GlcNAc(b1-3)[GlcNAc(b1-6)]Gal(b1-4)GlcNAc
# In short: as §1
# [28] = molecular target: Gal(b1-4)GlcNAc(b1-6)GalNAc
# In short: as §1
# [29] = molecular target: Gal3S(b1-4)GlcNAc
# In short: as §1
binder,measurement,setting,value
B1,glycan array binding signal (z-score),[1],0.055
same,glycan array binding signal (z-score),[2],-0.047
same,glycan array binding signal (z-score),[3],-0.036
same,glycan array binding signal (z-score),[4],-0.036
same,glycan array binding signal (z-score),[5],0.263
same,glycan array binding signal (z-score),[6],0.104
same,glycan array binding signal (z-score),[7],0.056
same,glycan array binding signal (z-score),[8],23.3
same,glycan array binding signal (z-score),[9],7.17
same,glycan array binding signal (z-score),[10],-0.083
same,glycan array binding signal (z-score),[11],-0.044
same,glycan array binding signal (z-score),[12],-0.028
same,glycan array binding signal (z-score),[13],-0.033
same,glycan array binding signal (z-score),[14],-0.052
same,glycan array binding signal (z-score),[15],0.055
same,glycan array binding signal (z-score),[16],-0.076
same,glycan array binding signal (z-score),[17],-0.037
same,glycan array binding signal (z-score),[18],-0.048
same,glycan array binding signal (z-score),[19],-0.029
same,glycan array binding signal (z-score),[20],-0.064
same,glycan array binding signal (z-score),[21],0.166
same,glycan array binding signal (z-score),[22],-0.036
same,glycan array binding signal (z-score),[23],-0.086
same,glycan array binding signal (z-score),[24],-0.01
same,glycan array binding signal (z-score),[25],-0.03
same,glycan array binding signal (z-score),[26],-0.001
same,glycan array binding signal (z-score),[27],-0.059
same,glycan array binding signal (z-score),[28],-0.053
same,glycan array binding signal (z-score),[29],-0.067
